Laboratory results as given in PubChem BioAssay (NCATS).
Several values for one entry are separate records, joined by “and”; a condition that tells them apart may be missing. Identical values can stand only once. A number with no mark means an inactive call. Records with an inconclusive call do not appear. Entries that show only a call come without a potency. Activity calls are given as the source filed them. Unless noted, the call rests on the fitted dose curve; in most records, active means well fitted curve in the direction sought with a large enough effect; inconclusive means small, poorly fitted or top-dose-only effect, or another doubt; inactive means no such curve, though single readings can be large; an effect the other way counts as inactive or inconclusive.

Assays:
[1] = biological target: Cytochrome P450 2C9 (Homo sapiens) (UniProt P11712); assay: qHTS Assay for Inhibitors and Substrates of Cytochrome P450 2C9 (AID 883); further: nearly all actives have a fitted effect of over 60% in size; further: potency means the concentration at half of the fitted maximal effect
Chain of Cytochrome P450 2C9 (Homo sapiens) (P11712 whole entry, looked up): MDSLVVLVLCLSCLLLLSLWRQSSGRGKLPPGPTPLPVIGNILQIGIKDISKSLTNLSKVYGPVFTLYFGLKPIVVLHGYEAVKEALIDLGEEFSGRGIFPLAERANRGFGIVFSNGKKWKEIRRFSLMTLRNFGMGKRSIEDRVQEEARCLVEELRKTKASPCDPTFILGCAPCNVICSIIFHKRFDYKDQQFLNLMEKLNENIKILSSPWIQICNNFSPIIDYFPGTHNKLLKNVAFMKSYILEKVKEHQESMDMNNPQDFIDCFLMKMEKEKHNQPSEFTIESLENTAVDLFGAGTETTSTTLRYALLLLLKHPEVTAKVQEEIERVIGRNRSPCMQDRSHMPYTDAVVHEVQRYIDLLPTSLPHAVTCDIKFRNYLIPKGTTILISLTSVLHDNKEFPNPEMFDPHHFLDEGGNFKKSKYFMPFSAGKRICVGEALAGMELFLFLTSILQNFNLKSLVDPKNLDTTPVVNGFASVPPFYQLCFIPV
Method in brief: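 Human CYP2C9 (10nM) hydroxylated Luciferin-H (100uM, at its KM) to luciferin in 25mM KPO4. Compound was preincubated 10 min at 37C, then NADPH regeneration started a 60 min reaction at 37C. Luminescence was read after detection reagent, normalized to 57uM sulphaphenazole.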

[2] = biological target: Cytochrome P450 3A4 (Homo sapiens) (UniProt P08684); assay: qHTS Assay for Activators of Cytochrome P450 3A4 (AID 885); further: nearly all actives have a fitted effect of over 65% in size
Chain of Cytochrome P450 3A4 (Homo sapiens) (P08684 whole entry, looked up): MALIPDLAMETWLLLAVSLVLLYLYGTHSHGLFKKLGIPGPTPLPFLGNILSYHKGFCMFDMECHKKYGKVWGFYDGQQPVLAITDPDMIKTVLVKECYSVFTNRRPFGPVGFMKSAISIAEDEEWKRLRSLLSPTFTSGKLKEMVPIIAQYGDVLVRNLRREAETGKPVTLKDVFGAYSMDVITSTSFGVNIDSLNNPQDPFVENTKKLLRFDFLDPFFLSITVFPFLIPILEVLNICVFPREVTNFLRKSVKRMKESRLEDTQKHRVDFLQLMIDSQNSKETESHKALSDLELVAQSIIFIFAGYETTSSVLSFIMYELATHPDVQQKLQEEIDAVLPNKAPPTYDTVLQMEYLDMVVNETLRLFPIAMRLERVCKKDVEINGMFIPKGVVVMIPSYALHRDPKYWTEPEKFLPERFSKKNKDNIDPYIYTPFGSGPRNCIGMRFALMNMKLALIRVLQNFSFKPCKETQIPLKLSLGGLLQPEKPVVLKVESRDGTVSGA
Method in brief: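 Signal was normalized against complete inhibition by 57 uM ketoconazole. The reaction used 20nM CYP3A4 with 25uM Luciferin-PPXE, 10-min compound preincubation and a 60-min NADPH-supported step at RT.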

[3] = biological target: Cytochrome P450 2D6 (Homo sapiens) (UniProt P10635); assay: qHTS Assay for Inhibitors and Substrates of Cytochrome P450 2D6 (AID 891); further: nearly all actives have a fitted effect of over 60% in size; further: potency means the concentration at half of the fitted maximal effect
Chain of Cytochrome P450 2D6 (Homo sapiens) (P10635 whole entry, looked up): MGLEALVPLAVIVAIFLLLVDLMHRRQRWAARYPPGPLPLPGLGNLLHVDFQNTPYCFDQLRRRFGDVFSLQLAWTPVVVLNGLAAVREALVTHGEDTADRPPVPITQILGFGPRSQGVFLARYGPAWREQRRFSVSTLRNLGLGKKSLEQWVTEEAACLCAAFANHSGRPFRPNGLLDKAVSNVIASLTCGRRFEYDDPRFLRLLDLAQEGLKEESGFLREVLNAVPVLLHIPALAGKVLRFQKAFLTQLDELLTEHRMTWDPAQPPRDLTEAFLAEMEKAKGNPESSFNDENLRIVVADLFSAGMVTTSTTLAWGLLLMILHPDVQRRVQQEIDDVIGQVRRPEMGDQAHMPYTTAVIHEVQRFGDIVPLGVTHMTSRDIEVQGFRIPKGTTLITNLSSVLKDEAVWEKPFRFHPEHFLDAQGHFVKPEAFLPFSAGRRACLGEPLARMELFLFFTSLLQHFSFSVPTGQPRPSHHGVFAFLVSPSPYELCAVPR
Method in brief: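 Human CYP2D6 (5 nM) with 30 uM Luciferin-ME EGE (at Km) in 100 mM KPO4, compound preincubated 10 min, then NADPH regeneration system for 60 min at room temperature. Luciferin read by luminescence; normalized to 1.43 uM quinidine.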

[4] = biological target: Cytochrome P450 2C19 (Homo sapiens) (UniProt P33261); assay: qHTS Assay for Inhibitors and Substrates of Cytochrome P450 2C19 (AID 899); further: nearly all actives have a fitted effect of over 60% in size; further: potency means the concentration at half of the fitted maximal effect
Chain of Cytochrome P450 2C19 (Homo sapiens) (P33261 whole entry, looked up): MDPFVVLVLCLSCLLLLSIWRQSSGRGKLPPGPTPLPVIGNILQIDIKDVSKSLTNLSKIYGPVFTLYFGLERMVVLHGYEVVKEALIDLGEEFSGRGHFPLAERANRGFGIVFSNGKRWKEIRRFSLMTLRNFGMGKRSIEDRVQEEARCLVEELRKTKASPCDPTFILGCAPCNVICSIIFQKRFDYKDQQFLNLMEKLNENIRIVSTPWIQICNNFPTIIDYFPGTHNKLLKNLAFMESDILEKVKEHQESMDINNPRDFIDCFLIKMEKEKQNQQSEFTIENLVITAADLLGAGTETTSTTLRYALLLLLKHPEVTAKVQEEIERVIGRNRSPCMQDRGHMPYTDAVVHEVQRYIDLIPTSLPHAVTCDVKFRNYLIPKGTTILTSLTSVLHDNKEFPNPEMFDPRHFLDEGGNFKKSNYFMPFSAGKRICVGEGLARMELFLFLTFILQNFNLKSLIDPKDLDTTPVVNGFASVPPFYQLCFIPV
Method in brief: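 Human CYP2C19 (5nM) with Luciferin-H EGE at 10uM (its KM) in 50mM KPO4 was preincubated with compound for 10 min at 37C. NADPH regeneration started a 60 min 37C reaction. Luciferin was read by luminescence, normalized to 57uM ketoconazole.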

[5] = qHTS Assay for Identification of Small Molecule Agonists for Hypoxia Response Element Signaling Pathway (AID 914; active means well fitted activation curve with a large enough effect in the signal ratio, with a control signal flat, not every such curve was filed as active; the % refers to the signal ratio); conditions: ME-180 (cervical carcinoma) HRE-bla reporter, beta-lactamase ratio, CoCl2, 17 h; hits give high values
Method in brief: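 Cells were plated overnight, pin-dosed with compound in a titration series, co-stimulated with EC50 CoCl2 and incubated 17 hours at 37 degrees Celsius. CCF4 substrate was then loaded, and AC50 values came from the 460nm/530nm ratio.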

| Structure (SMILES) | Potency [1] | activity change, positive = activation [2] | Potency [3] | Potency [4] | activation [5] [%] |
| --- | --- | --- | --- | --- | --- |
| COC(=O)C(C(=O)OC)C1O[C@@]23COCCC2(C)C3c2ccccc21 (stereo partly specified) | inactive | -34.9% [at 11.4 µM] | inactive | inactive |  |
| COC1(C#CC2C=CC(OC(C)=O)C(COC(C)=O)O2)CCCCC1 (stereo unspecified) | inactive | -43% [at 11.4 µM] | inactive | inactive |  |
| COC(=O)C1=C(C)N(Cc2ccccc2)C2=C(C(C)=O)C[C@@](O)(C(=O)OC)C(=O)N2C1c1ccccc1 (stereo partly specified) | inactive | -45.3% [at 11.4 µM] and -48.2% [at 11.4 µM] | inactive | inactive |  |
| COC(=O)C/C=C/C(C)C(OCc1cccc(Br)c1)C(C)C(OC)C1CCCCC1 (stereo unspecified) | 2.51 µM (active) |  | inactive |  |  |
| CCC(=O)[C@]12O[C@@]3(C4C(=O)OCCC41)N(CC)C(C)=C(C(=O)OC)C(c1ccccc1)N3C2=O (stereo partly specified) | inactive | -34.2% [at 11.4 µM] | inactive | inactive |  |
| COC(=O)NC(c1ccccc1)[C@@]1(C(=O)OC)CCCC1=O (stereo partly specified) | inactive |  | inactive |  |  |
| COc1cccc([C@@H]2Oc3ccc(Br)cc3C(=O)[C@H]2O)c1 | 2.51 µM (active) | -74.4% [at 11.4 µM] | 3.16 µM (active) | 3.16 µM (active) |  |
| COC(=O)[C@@H]1CC[C@H](C)[C@@H](c2ccc(C)cc2)N1C(=O)c1ccc(/C=N\OC[C@@H](O)COCc2ccco2)cc1 | 3.98 µM (active) | -58.1% [at 11.4 µM] |  |  | 9.82 |
| CCN1C(C)=C(C(=O)OC)C(c2ccccc2)N2C(=O)[C@](O)(C(=O)OC)C(c3ccccc3)C(C(C)=O)=C12 (stereo partly specified) | inactive | -59.7% [at 11.4 µM] | inactive | inactive |  |
